Records with an inconclusive call do not appear. Calls of active or inactive are those of the source. The call rests on the fitted dose curve; in most records, active means well fitted curve in the direction sought with a large enough effect; inconclusive means small, poorly fitted or top-dose-only effect, or another doubt; inactive means no such curve, though single readings can be large; an effect the other way counts as inactive or inconclusive.
Assays:
[1] = BET inhibitor-based combinations targeting novel dependencies in MECOM-rearranged (r) AML: HNT-34 cell line (AID 2202234); further: nearly all actives have a fitted effect of over 35% in size
Summary of the method: (§1)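 Activity is given as area under the curve and as Z-AUC, mean-centred within each cell line. It comes from 11-point dose curves normalized to DMSO and empty wells. CellTiter-Glo luminescence was read after 48 hr drug exposure of 500 cells/well.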

[2] = BET inhibitor-based combinations targeting novel dependencies in MECOM-rearranged (r) AML: UCSD-AML1 cell line (AID 2202235); further: nearly all actives have a fitted effect of over 40% in size
Summary of the method: as §1

[3] = BET inhibitor-based combinations targeting novel dependencies in MECOM-rearranged (r) AML: AML-194 cell line (AID 2202237; further: nearly all actives have a fitted effect of over 40% in size)
Summary of the method: (§2)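 Cells were plated at 500 per well and exposed to an 11-point dose series of each drug for 48 hr. Viability was measured by CellTiter-Glo luminescence, normalized to DMSO and empty-well controls, and summarized as AUC and per-cell-line Z-AUC.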

[4] = BET inhibitor-based combinations targeting novel dependencies in MECOM-rearranged (r) AML: OCI-AML3 cell line (AID 2202232); settings: Potency: OCI-AML3 viability; further: nearly all actives have a fitted effect of over 35% in size
Summary of the method: as §2

[5] = BET inhibitor-based combinations targeting novel dependencies in MECOM-rearranged (r) AML: MV-4-11 cell line (AID 2202233); further: nearly all actives have a fitted effect of over 45% in size
Summary of the method: as §1

[6] = BET inhibitor-based combinations targeting novel dependencies in MECOM-rearranged (r) AML: AML-191 cell line (AID 2202236; further: nearly all actives have a fitted effect of over 35% in size)
Summary of the method: as §2

Measured: Potency
Potency means the concentration at half of the fitted maximal effect.

CC(C)(NC(=O)O[C@@H]1CN2CCC1CC2)c1csc(-c2ccc(F)cc2)n1
active: [1] 14.8 µM
inactive: [2] | [3]

CC(C)(C)c1cc(C=C(C#N)C#N)cc(Br)c1O
active: [4] 23.5 µM | [5] 18.6 µM | [2] 33.2 µM | [6] 18.6 µM

CC(C)(O)/C=C\C(=O)[C@](C)(O)[C@H]1[C@H](O)C[C@]2(C)[C@@H]3CC=C4[C@@H](C=C(O)C(=O)C4(C)C)[C@]3(C)C(=O)C[C@@]12C
active: [4] 0.417 µM | [5] 0.148 µM

CC(N[C@H]1C[C@@H]1c1ccccc1)c1ccc2c(c1)OCCO2 (stereo partly specified)
inactive: [4] | [1] | [6]
active: [2] 1.05 µM

COC(=O)[C@@]12OC[C@]34[C@H]([C@@H](O)[C@@H]1O)[C@@]1(C)CC(=O)C(O)=C(C)[C@@H]1C[C@H]3OC(=O)[C@H](OC(=O)/C=C(\C)C(C)C)[C@@H]24
active: [5] 0.003 µM | [1] 0.0042 µM | [6] 0.0066 µM

C/C=C(\C)C(=O)N[C@@H](c1ccccc1)[C@@H](O)C(=O)O[C@H]1C[C@@]2(O)[C@@H](OC(=O)c3ccccc3)[C@@H]3[C@]4(OC(C)=O)CO[C@@H]4C[C@H](O)[C@@]3(C)C(=O)[C@H](OC(C)=O)C(=C1C)C2(C)C
active: [5] 0.0263 µM | [6] 0.0468 µM | [3] 0.0742 µM

O=C(O)CNC(=O)C1C(=O)N(C2CCCCC2)C(=O)N(C2CCCCC2)C1=O
not listed: [1]
inactive: all other assays above

C[C@@H]1O[C@@H](O[C@@H]2C=C3CC[C@@H]4[C@H](CC[C@]5(C)[C@@H](c6ccc(=O)oc6)CC[C@]45O)[C@@]3(C)CC2)[C@H](O)[C@H](O)[C@H]1O
active: [4] 0.0148 µM | [2] 0.0186 µM | [6] 0.0186 µM

Cc1[nH]ncc1-c1cc2nc([C@@H]3CC4CCN3CC4)[nH]c(=O)c2s1
active: [4] 9.34 µM | [5] 3.32 µM | [1] 9.34 µM | [2] 9.34 µM | [6] 8.33 µM | [3] 9.34 µM

N#CC(O[C@@H]1O[C@H](CO[C@@H]2O[C@H](CO)[C@@H](O)[C@H](O)[C@H]2O)[C@@H](O)[C@H](O)[C@H]1O)c1ccccc1 (stereo partly specified)
inactive: [4] | [6] | [3]

— PubChem BioAssay (NCATS)
